Shown are actives, neighbours in structure and some others; about 21% of the full set was active somewhere.
Pf growth 48h – Primary qHTS for delayed death inhibitors of the malarial parasite plastid, 48 hour incubation; P. falciparum luciferase growth in erythrocytes, 48 h; Potency, µM (top dose mostly 28.7 µM), usual class: inhibitors; 310,000 tested, 5.9% active
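First compound was added to culture medium, then infected red cells at 0.1% parasitemia and 2% hematocrit (final). After incubation at 37 C under 5% CO2, luciferase detection reagent was dispensed and light output recorded.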
NS1 function inh – qHTS Assay for Inhibitors of Influenza NS1 Protein Function; Potency, µM (series often up to 46.1 µM); 270,000 tested, 0.4% active; calls by dose curve; also: actives are rising curves; nearly all actives have a fitted effect of over 50% in size
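Growth recovery, yeast-based: influenza A NS1 expressed in S. cerevisiae causes slow growth, and suppressors are detected by OD600. The parent strain without NS1 is used as positive control.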
Pf growth 96h – Primary qHTS for delayed death inhibitors of the malarial parasite plastid, 96 hour incubation; P. falciparum luciferase reporter growth, 96 h; 320,000 tested, 6.9% active; Potency, µM (series often up to 28.7 µM), most hits filed as inhibitors; AID 504834, 2011
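96 h incubation, 37 C, 5% CO2, of luciferase-reporter P. falciparum-infected RBCs (2% hematocrit, 0.05% parasitemia final) with test compounds; endpoint luminescence.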
Cycloheximide cs – Cycloheximide Counterscreen for Small Molecule Inhibitors of Shiga Toxin. max response, %. cell reporter, cycloheximide protein synthesis inhibition counterscreen. 300,000 tested, 12% active; in the data active = max response mostly above about 13%, no sharp cut-off; inactive = mostly below about 14%; also: read at 38.3 µM for the half of the compounds with a filed dose
FBPA Giardia inh – qHTS Assay for Inhibitors of Fructose-1,6-bisphosphate Aldolase from Giardia Lamblia. A8B2U2. purified Giardia FBPA. Potency, µM (doses to about 59.6 µM), usual class: inhibitors. 290,000 tested, 0.71% active. AID 2451, 2010; also: nearly all actives have a fitted effect of over 55% in size
Target sequence (A8B2U2 whole entry, looked up): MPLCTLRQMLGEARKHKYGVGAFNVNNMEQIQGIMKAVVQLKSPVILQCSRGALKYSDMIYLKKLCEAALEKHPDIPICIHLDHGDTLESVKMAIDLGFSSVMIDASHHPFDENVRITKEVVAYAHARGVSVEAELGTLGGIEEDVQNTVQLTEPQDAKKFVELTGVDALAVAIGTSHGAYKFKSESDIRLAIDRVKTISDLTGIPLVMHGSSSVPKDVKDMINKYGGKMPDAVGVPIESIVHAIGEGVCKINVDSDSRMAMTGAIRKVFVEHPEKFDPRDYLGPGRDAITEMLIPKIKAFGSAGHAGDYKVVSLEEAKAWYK
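40 nM FBPA preincubated 10 min at RT with compound (up to 57.5 uM final), then substrate plus GAPDH/TPI/NAD/arsenate coupling and diaphorase/resazurin added. Fluorescence read after 20 min at RT, 525/598 nm.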
Shiga toxin inh – A qHTS for Small Molecule Inhibitors of Shiga Toxin; Vero cells, Shiga toxin protein synthesis inhibition reporter; inhibition, % at 38.7 µM; 290,000 tested, 9.2% active; in the data active = inhibition mostly above about 28%, no sharp cut-off; inactive = mostly below about 43%
Numbers stand for hits; n = inactive; u = inconclusive; x = not tested or not shown; [ ] = remark or other dose. Unless noted, calls follow the shape of the dose curve; as a rule, active = well fitted curve in the direction sought with a large enough effect; inconclusive = small, poorly fitted or top-dose-only effect, or another doubt; inactive = no such curve, though single readings can be large; an effect the other way counts as inactive or inconclusive.

SMILES | Pf growth 48h | NS1 function inh | Pf growth 96h | Cycloheximide cs | FBPA Giardia inh | Shiga toxin inh
COC(=O)c1ccc(-c2nc(-c3ccc(Br)o3)no2)cc1 | x | n | n | 20.6 | n | n
Cc1cccc(-c2nc(-c3ccncc3)no2)c1 | n | n | 10µM | 40 | n | 133
Cn1cccc1/C=C1\SC(=Nc2ccccc2)NC1=O | n | n | 7.4µM | 44 | n | 85
COc1ccc(CC2(CO)CCN(Cc3cccn3-c3ccccn3)CC2)cc1 | u | n | n | n | n | n
Cc1nc2cc(NC(=O)Nc3ccccc3Cl)ccc2n1C | n | n | n | 13.1 | n | 28.4
N#CC(CO)(Cc1ccc(OC(F)F)cc1)c1nc2ccccc2[nH]1 (stereo not drawn) | n | n | u | 23 | n | 40
CC(C)(C)NC(=S)N1CCn2cccc2C1c1cccnc1 (stereo not drawn) | n | x | 9.28µM | n | n | n
CCc1ccc(Nc2cc(C)nc3ncnn23)cc1 | 3.29µM | n | n | n | n | x
COc1cccc(C2CNC3(CCCC(C)C3)c3[nH]c4ccccc4c32)c1OC (stereo not drawn) | x | n | 9.28µM | n | n | n
N#Cc1cnn2ccn(C3OC(CO)C(O)C3O)c12 (stereo not drawn) | u | n | n | n | n | n
COc1ccc(CCNC(=O)c2nnn(-c3cc(C)cc(C)c3)c2N)cc1OC | u | n | 3.7µM | n | n | n
COC(=O)CNc1c(-c2ccccn2)nc2ccc(Br)cn12 | n | n | n | 36.1 | n | 48.5
Cc1ccc(S(=O)(=O)Nc2ccc(C(=O)N3CCN(c4ccccc4O)CC3)cc2)cc1[N+](=O)[O-] | 15µM | x | n | x | x | x
Nc1nc(CN2CCN(C(c3ccccc3)c3ccccc3)CC2)nc(Nc2ccccc2)n1 | 8.28µM | n | 4.65µM | n | n | n
O=C(c1ccccc1)c1ccc(OCCO)cc1 | n | n | n | n | n | 38
CCOC(=O)Cn1c2c(c(=N)c3ccccc31)CCC2 | u | n | 0.37µM | n | n | n
COc1ccc(C(CNC(=O)c2cccc(Br)c2)N2CCCC2)cc1 (stereo not drawn) | x | n | u | n | n | n
Cc1cc2ncn(C(=O)N3CCCCC3)c2cc1C | n | n | 13µM | n | n | n
O=C(CCc1nc2ccccc2[nH]c1=O)OCC(=O)c1ccc(Cl)cc1 | n | n | n | n | n | n
Cc1ccc(C(=O)CN(CCCC(N)=O)S(=O)(=O)c2ccc([N+](=O)[O-])cc2)cc1 | n | x | n | x | x | x
O=C(CNC(=O)c1cccc(F)c1)N/N=C/c1cccs1 | n | n | n | n | n | n
COC(=O)C1=C(c2ccc(Cl)c(C(F)(F)F)c2)C[C@@H]2CC[C@H]1N2C(=O)N1CCC(C)CC1 | u | x | n | x | x | x
CCCCN(Cc1ccco1)C(=O)c1cc2c(=O)[nH]c3ccc(C)cc3c2s1 | x | n | n | n | n | n
CCOC(=O)c1ccc(Nc2cc(C)nc(-c3ccccc3)n2)cc1 | 10.4µM | n | n | n | n | n
COc1ccc(NC(=O)N2CCC(CO)(CC3CCCCO3)CC2)c(OC)c1 (stereo not drawn) | n | n | n | n | n | n
SMILES | Pf growth 48h | NS1 function inh | Pf growth 96h | Cycloheximide cs | FBPA Giardia inh | Shiga toxin inh
CSc1ccc(C2=CC(=O)C[C@H](c3ccc(Cl)cc3)C2)cc1 | u | x | n | x | x | x
Cc1ccc(Nc2nc(-c3sc(N)nc3C)cs2)cc1 | n | n | n | 40 | u | 46
COc1ccc(S(N)(=O)=O)cc1C(=O)NNC(=O)CN(C)S(=O)(=O)c1ccc(Cl)cc1 | n | x | n | x | x | x
COc1ccc(-c2nnc(NC(=O)c3ccc(F)cc3)o2)cc1 | u | n | u | n | u | n
Cc1ccc(NC(=S)N2CCN(c3ccccc3F)CC2)c(C)c1 | n | n | u | n | n | n
CCCCN(C(=O)CSCC(=O)Nc1ccc(C)cc1)c1c(N)n(CC(C)C)c(=O)[nH]c1=O | u | x | n | x | x | x
COc1ccc([C@H]2CC(=O)C=C(c3cccc(Cl)c3)C2)cc1 | n | x | u | x | x | x
CCCCCCN1C2=NCCN2c2ccccc21 | 15µM | n | x | n | n | n
Cc1ccc(C(=O)CSc2nnc3c4ccccc4nc(C(C)(C)C)n23)cc1 | n | n | n | n | n | n
Cc1nnc(SCC(=O)NNC(=O)COc2ccc(Cl)cc2)n1C | n | n | n | n | n | n
C/C(CC(=O)Nc1ccc([N+](=O)[O-])cc1)=N/NC(=O)C1CC12CCC2 (stereo not drawn) | n | x | n | n | n | n
CCc1ccc(CNc2ccc3c(c2)ncn3C(C)(C)C)cc1 | n | n | n | 39.5 | n | 93.6
Cc1ccc(O)c(-c2cc(-c3ccccc3F)[nH]n2)c1 | u | n | x | 35.2 | n | 104.0
COc1ccc(Oc2ncc3nc(-c4ccc(OC)cc4)c(=O)n(C)c3n2)cc1 | x | x | x | x | n | x
O=C(N/N=C/c1ccccn1)c1cc(Br)ccc1O | u | n | n | 32 | u | 48
Cc1cc(Cl)c2oc(C(=O)NCCN3CCCCC3CO)c(C)c2c1 (stereo not drawn) | u | n | 13.1µM | 14.8 | n | n
O=[N+]([O-])c1cc(-c2nc(-c3ccncc3)no2)ccc1Cl | n | n | n | n | n | n
Cc1ccc(CN(C)C2CCN(C)CC2)cc1 | n | n | u | n | n | n
CCN(CC)CCCNC(CC(=O)Nc1cccc([N+](=O)[O-])c1)C(=O)O (stereo not drawn) | n | n | n | n | n | n
Cc1cccc(N=C2N=C(N)c3ccccc32)c1 | n | n | n | n | n | n
Cc1ccc(-c2cc[n+](Cc3ccccc3)cc2)cc1 | 0.928µM | n | n | n | n | n
COc1ccc(-c2noc(-c3ccccc3-c3ccccc3)n2)cc1 | n | n | u | n | n | n
CCOc1ccc(N(CC(=O)Nc2ccc(C)cc2)S(C)(=O)=O)cc1 | n | n | u | 36.6 | n | 65.9
O=C(Nc1nnc(-c2ccc(F)cc2)o1)c1ccc(S(=O)(=O)N2CCOCC2)cc1 | u | n | 3.3µM | n | x | n
CC(=O)Nc1cccc(C(=O)OCc2csc(CC(=O)Nc3ccccc3C)n2)c1 | 9.28µM | x | u | x | x | x
SMILES | Pf growth 48h | NS1 function inh | Pf growth 96h | Cycloheximide cs | FBPA Giardia inh | Shiga toxin inh
Cc1cccc(OCC(=O)Nc2ccccc2N2CCCCC2)c1C | 11.7µM | x | 1.85µM | x | x | x
COc1ccc(OCC#CCN2CCCCCC2)cc1 | n | x | n | 11.7 | u | n
COc1ccc(Nc2oc(COc3cccc(C)c3)nc2C#N)cc1 | u | n | n[5.75 µM] | 60 | n | 76
O=C(O)C1Nc2c(O)cccc2C2C=CCC12 (stereo not drawn) | n | n | 15µM | n | u | n
CCOC(=O)c1sc2nc(CSc3ccccc3)nc(N3CCC(C(N)=O)CC3)c2c1C | 3.29µM | x | 4.15µM | n | n | n
CC(C)(C)C(=O)N1CCN(c2ccnc3cc(Cl)ccc23)CC1 | u | n | n | n | n | n
COC(=O)c1ccc(CSc2ncnc3c2nnn3-c2ccc(OC)cc2)o1 | n | n | 9.28µM | n | n | n
Cc1cnc(C(=O)Nc2ccccc2C(=O)N2CCOCC2)cn1 | n | n | 3.7µM | n | n | n
Cc1c(C(=O)N2CCN(Cc3ccccc3)CC2)sc2ncnc(N3CCOCC3)c12 | u | n | u | n | n | n
OC/C(Br)=C(\Br)CO | n | x | n | x | x | x
